Most compounds without a hit are left out; they make up all but 19% or so of the library.
IL1B secr inh = inflammasome signaling inhibition, IL-1 beta readout; THP-1 LPS/ATP IL-1B secretion, AlphaLISA, 16 h; active compounds read low; activity change, % at 57.5 µM; hit rate 4.7% among 360,000; in the data active = activity change below about -50%; inconclusive = mostly about -30% to -49%; also: % is scaled to controls: 0 for no effect and ±100 for the full control effect
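Secreted IL-1B measured by AlphaLISA bead assay after 16 h compound exposure of THP-1 cells; compounds (final up to 57.5 uM) added 1 h before LPS (250 ng/mL) and ATP (1.25 mM) stimulation; lower signal means less secretion.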
TDP1 cell noCPT = qHTS for Inhibitors of human tyrosyl-DNA phosphodiesterase 1 (TDP1): qHTS in cells in absence of CPT; Potency, µM (titrated, usually from 46.2 µM), without a hit: at the highest dose activity change, negative = growth inhibition, hits mostly inhibitors; AID 686978, 2013; DT40 Tdp1-/- hTDP1 cells, no CPT, ATP luminescence, 48 h; hit rate 15% among 420,000; also: potency is read from the fitted curve at half-maximal effect; % is scaled to controls: 0 for no effect and ±100 for the full control effect; nearly all actives have a fitted effect of over 55% in size
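Chicken DT40 Tdp1-/- cells complemented with human TDP1, screened without camptothecin (DMSO vehicle only), 400 cells/well. Compounds pin-transferred, cells incubated at 37 °C for at least 48 hr. Growth read as ATP-dependent luminescence (CellTiter-Glo, 30 min at RT).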
DT40 TDP1 CPT = growth inhibition of DT40 Tdp1-/-;hTDP1 cells with camptothecin (screen for TDP1 inhibitors) | Potency, µM (highest dose often 46.2 µM), inactives show top-dose activity change, negative = growth inhibition, actives largely listed as inhibitors | AID 686979 | chicken DT40 Tdp1-/-;hTDP1 cells + 20 nM CPT, ATP luminescence, 48 h | hit rate 12% among 420,000; also: potency is read from the fitted curve at half-maximal effect; % is scaled to controls: 0 for no effect and ±100 for the full control effect; nearly all actives have a fitted effect of over 55% in size
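Chicken DT40 Tdp1-/- cells stably complemented with human TDP1 were seeded at 400 cells/well in medium containing 20 nM camptothecin, exposed to pin-transferred compounds, and grown at 37 °C for at least 48 hr. Viability was read as ATP luminescence.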
HepG2 tox = counter-screen for TGF-b inhibitors: cytotoxicity in HepG2 cells; HepG2 CAGA-GFP viability, ATP luminescence, 18 h; Potency, µM (highest dose often 46.1 µM), inactives show top-dose activity change, negative = cytotoxicity, hits mostly cytotoxic; hit rate 0.76% among 410,000; also: potency is read from the fitted curve at half-maximal effect
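HepG2 CAGA-GFP cells (1000/well, DMEM with 1% FBS) received compound, then TGF-beta at 500 pg/mL final, and were incubated 18 hours at 37 degrees C. Viability was read by CellTiter-Glo luminescence. Media-only wells were set as complete cell-killing and DMSO as no toxicity.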
TGFb inhibitor = TGF-b pathway inhibition; HepG2 CAGA-GFP TGF-b/SMAD3 reporter, GFP fluorescence, 18 h; TGF-beta stimulated, 500 pg/mL final; Potency, µM (doses to about 46.1 µM), without a hit: top-dose activity, negative = inhibition, usual class: inhibitors; hit rate 1.2% among 410,000; AID 588855; also: potency is read from the fitted curve at half-maximal effect; % is scaled to controls: 0 for no effect and ±100 for the full control effect; nearly all actives have a fitted effect of over 65% in size
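HEPG2 CAGA-GFP reporter cells (1000/well, DMEM with 1% FBS) received compounds, then recombinant TGF-beta at 500 pg/mL final for 18 hours at 37 degrees C. Per-cell GFP summed per well was normalised to unstimulated and stimulated DMSO controls before curve fitting.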
TDP1 block = blocks human tyrosyl-DNA phosphodiesterase 1; recombinant TDP1, AlphaScreen DNA substrate cleavage; Potency, µM (top dose mostly 130 µM), for the others: at the top dose activity change, negative = inhibition, usual class: inhibitors; hit rate 0.28% among 350,000; AID 485290; also: potency is read from the fitted curve at half-maximal effect; % is scaled to controls: 0 for no effect and ±100 for the full control effect; nearly all actives have a fitted effect of over 40% in size
Target sequence (Q9NUW8 whole entry, looked up): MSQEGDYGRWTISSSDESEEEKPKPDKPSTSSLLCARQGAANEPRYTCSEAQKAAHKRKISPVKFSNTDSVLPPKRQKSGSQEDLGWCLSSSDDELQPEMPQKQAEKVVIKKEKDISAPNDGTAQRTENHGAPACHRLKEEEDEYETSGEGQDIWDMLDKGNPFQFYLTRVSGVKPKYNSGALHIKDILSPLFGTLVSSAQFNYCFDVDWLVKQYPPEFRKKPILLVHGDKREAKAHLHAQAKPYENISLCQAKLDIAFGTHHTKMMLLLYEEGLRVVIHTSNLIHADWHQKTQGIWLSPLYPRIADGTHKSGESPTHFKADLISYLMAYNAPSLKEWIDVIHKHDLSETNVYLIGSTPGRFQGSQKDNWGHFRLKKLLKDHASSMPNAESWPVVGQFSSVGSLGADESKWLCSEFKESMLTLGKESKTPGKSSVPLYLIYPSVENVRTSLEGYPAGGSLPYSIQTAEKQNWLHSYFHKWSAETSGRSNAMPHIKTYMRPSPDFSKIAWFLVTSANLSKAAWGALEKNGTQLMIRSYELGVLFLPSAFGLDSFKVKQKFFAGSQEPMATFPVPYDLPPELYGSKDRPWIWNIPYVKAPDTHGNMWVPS
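Tdp1 1 nM final; 15 min RT w/ cpd; substrate 15 nM, 5 min; beads 10 ug/ml, 10 min; AlphaScreen read. Neg ctrl: no enzyme.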
* = called active by the depositor; ! = not confirmed by another sample; [ ] = dose if it differs, or a comment. Unless noted, calls follow the shape of the dose curve; as a rule, active = well fitted curve in the direction sought with a large enough effect; inconclusive = small, poorly fitted or top-dose-only effect, or another doubt; inactive = no such curve, though single readings can be large; an effect the other way counts as inactive or inconclusive.

How did O=Nc1c(O)c2ccccc2c2ccccc12 do in these assays?
IL1B secr inh: -76.4*; TDP1 cell noCPT: 3.26µM*; DT40 TDP1 CPT: 1.84µM*; HepG2 tox: 2.82µM*; TGFb inhibitor: 2.24µM*

Results for O=C1NC(=O)C(Cc2ccccc2)(Cc2ccccc2)C(=O)N1Cc1ccccc1 ?
IL1B secr inh: -53.8*; TDP1 cell noCPT: inconclusive; DT40 TDP1 CPT: 23.1µM*; HepG2 tox: -52.9%; TGFb inhibitor: inconclusive

How did O=C(Nc1cccc(Cl)c1)c1cnc2sc(N3CCCC3)nn2c1=O do in these assays?
TDP1 cell noCPT: inconclusive; DT40 TDP1 CPT: inconclusive; HepG2 tox: -17.6%; TDP1 block: 9.7%

Results for COc1ccc(/C=C2/C(=O)NC(=S)N(C3CC3)C2=O)cc1CN1C(=O)c2ccccc2C1=O ?
IL1B secr inh: 18.4; TDP1 cell noCPT: 23.1µM*; DT40 TDP1 CPT: 16.4µM*; HepG2 tox: 19.0%; TGFb inhibitor: -2.4%; TDP1 block: -10.5%

Results for C=C1C(C)C2C(Cc3ccccc3)NC(=O)C23OC(=O)/C=C/C(O)CCCC(C)C/C=C/C3C1O (stereo not drawn) ?
IL1B secr inh: 22.1; TDP1 cell noCPT: 2.06µM*; DT40 TDP1 CPT: 1.46µM*; HepG2 tox: -33.1%; TGFb inhibitor: -10.4%

What do the screens show for `CC1(C)S[C@@H]2[C@H](N)C(=O)N2C1C(=O)O` (stereo partly drawn)?
TDP1 block: -1.2%

What do the screens show for `CCc1ccc(NC(=O)c2cnc3sc(N4CCCC4)nn3c2=O)cc1`?
TDP1 cell noCPT: inconclusive; DT40 TDP1 CPT: inconclusive; HepG2 tox: -8.3%; TGFb inhibitor: inconclusive; TDP1 block: 7.1%

How did Cc1ccsc1C(=O)C1CCCN(Cc2cnc(N3CCCC3)s2)C1 (stereo not drawn) do in these assays?
IL1B secr inh: 8.8; TDP1 cell noCPT: 18.4µM*; DT40 TDP1 CPT: 11.6µM*; HepG2 tox: -25.6%; TGFb inhibitor: -29.1%; TDP1 block: 3.6%

What do the screens show for `CC(C)=CCCC1(C)C=Cc2c(O)c3c(c(CC=C(C)C)c2O1)OC12C(=CC4CC1C(C)(C)OC2(C/C=C(/C)C(=O)O)C4O)C3=O` (stereo not drawn)?
TDP1 cell noCPT: 3.66µM*; DT40 TDP1 CPT: 4.61µM*; TDP1 block: 12.4%[56.1 µM]

How did Cn1cc(/C=C(\C(=O)O)C(C(=O)O)=C2CCCCC2)c2ccccc21 do in these assays?
IL1B secr inh: 39.9; TDP1 cell noCPT: 14.6µM*; DT40 TDP1 CPT: 23.1µM*; HepG2 tox: 44.4%; TGFb inhibitor: 40.8%; TDP1 block: 0.0%

What do the screens show for `CCOC(=O)[C@]12Cc3ccccc3[C@H]1N(Cc1ccccc1)C(=O)c1ccccc12`?
IL1B secr inh: -7.0; TDP1 cell noCPT: inconclusive; DT40 TDP1 CPT: inconclusive; HepG2 tox: -30.3%; TGFb inhibitor: -25.7%

What do the screens show for `CCOP(=O)(OCC)c1ccc2ccc3ccccc3c(=O)c2c1`?
HepG2 tox: -52.2%; TGFb inhibitor: -5.3%; TDP1 block: 1.1%

What do the screens show for `Cc1ccc(C(=O)c2cn(CC(=O)Nc3ccc(C(C)C)cc3)c3nc(C)ccc3c2=O)cc1`?
TDP1 cell noCPT: 6.51µM*; DT40 TDP1 CPT: 6.51µM*; HepG2 tox: 2.9%; TGFb inhibitor: 8.3%; TDP1 block: 4.2%

What do the screens show for `Cc1cccc(N2CCN(C(=O)CCS(=O)(=O)c3ccc4c(c3)oc(=O)n4C)CC2)c1C`?
IL1B secr inh: -15.0; TDP1 cell noCPT: inconclusive; DT40 TDP1 CPT: inconclusive; HepG2 tox: -27.6%; TGFb inhibitor: inconclusive; TDP1 block: 0.4%

Results for COc1cc2c(cc1OC)-c1c(O)c(OC)cc3c1[C@H](C2)N(C)CC3 ?
TDP1 cell noCPT: 23.7µM*; DT40 TDP1 CPT: inconclusive; TDP1 block: -1.0%[56.1 µM]

What do the screens show for `CC(Cc1ccccc1)NC(N)=O` (stereo not drawn)?
IL1B secr inh: 9.4; TDP1 cell noCPT: -6.5%; DT40 TDP1 CPT: 0.3%; HepG2 tox: -1.4%; TGFb inhibitor: 10.5%; TDP1 block: 2.7%

Results for O=C(Nc1ccc(Cl)c(Cl)c1)O/N=C/c1ccncc1 ?
IL1B secr inh: -93.7*; TDP1 cell noCPT: inconclusive; DT40 TDP1 CPT: inconclusive; HepG2 tox: -44.3%; TGFb inhibitor: inconclusive; TDP1 block: 2.3%

What do the screens show for `O=C(Nc1ccccc1C(F)(F)F)c1cccn(Cc2ccccc2)c1=O`?
TDP1 cell noCPT: 18.4µM*; DT40 TDP1 CPT: inconclusive; HepG2 tox: 2.5%; TGFb inhibitor: 19.2%; TDP1 block: -5.2%

Results for CCC(=O)OC1CCC2C3CCc4cc(O)ccc4C3CC[C@]12C (stereo partly drawn) ?
TDP1 cell noCPT: 20.6µM*; DT40 TDP1 CPT: 20.6µM*; TDP1 block: 14.1%[56.1 µM]

What do the screens show for `Cc1cc(=O)[nH]c(SCc2nc3ccccc3c(=O)n2-c2ccccc2C)n1`?
IL1B secr inh: 38.7; TDP1 cell noCPT: -18.5%; DT40 TDP1 CPT: -1.1%; HepG2 tox: 0.0%; TGFb inhibitor: 13.7%; TDP1 block: -3.7%

How did O=C(NN=Cc1ccc(N(CCCl)CCCl)cc1Cl)c1cccnc1 do in these assays?
IL1B secr inh: -5.9; TDP1 cell noCPT: 23.1µM*; DT40 TDP1 CPT: inconclusive; HepG2 tox: -55.7%; TGFb inhibitor: 5.01µM*

How did Clc1cccc(C(c2ccc3nc[nH]c3c2)n2ccnc2)c1 (stereo not drawn) do in these assays?
TDP1 cell noCPT: 26.6µM*; DT40 TDP1 CPT: inconclusive

What do the screens show for `O=C1NC(=O)N(Cc2ccccc2)C(=O)C1Cc1ccccc1` (stereo not drawn)?
IL1B secr inh: -1.2; TDP1 cell noCPT: 8.2µM*; DT40 TDP1 CPT: -19.8%; HepG2 tox: 12.7%; TGFb inhibitor: inconclusive

Screening data deposited in PubChem by National Center for Advancing Translational Sciences (NCATS).
